Screening results (PubChem BioAssay)
D1 ag: human D1 receptor agonism. P21728. HEK293 T-REx D1 cells, calcium flux, agonist mode. activation, % at 2 µM. actives 1% (n = 360,000). AID 504660; in the data active = activation above about 30%; also: 0% is about no effect
Target sequence (P21728 whole entry, looked up): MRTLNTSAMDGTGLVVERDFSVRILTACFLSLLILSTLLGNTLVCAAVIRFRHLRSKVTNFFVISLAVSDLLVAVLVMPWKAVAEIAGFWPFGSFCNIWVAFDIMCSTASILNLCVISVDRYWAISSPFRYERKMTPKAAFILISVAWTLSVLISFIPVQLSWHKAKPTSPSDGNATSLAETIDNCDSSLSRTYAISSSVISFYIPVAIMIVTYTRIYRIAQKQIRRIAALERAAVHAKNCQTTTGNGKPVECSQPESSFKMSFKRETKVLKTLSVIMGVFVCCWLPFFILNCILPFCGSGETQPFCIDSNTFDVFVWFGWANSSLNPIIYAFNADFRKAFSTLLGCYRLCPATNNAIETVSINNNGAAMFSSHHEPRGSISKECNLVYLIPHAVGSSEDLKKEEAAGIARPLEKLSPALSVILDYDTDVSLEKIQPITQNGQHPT
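Tetracycline-induced HEK293 TREx D1 cells, force-coupled to calcium signalling, were dye-loaded with a no-wash calcium kit. Compound was pin-added after a 10 s baseline. Fluorescence was read kinetically at 1 cycle/s for 180 s, with calcium rises flagged as agonism.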
DRD3 agonist: D3 dopamine receptor (human) agonism. D3R DiscoveRx beta-arrestin cells, luminescence, 90 min. max activation, %. actives 0.58% (n = 410,000); in the data active = max activation above about 30%; also: 0% is about no effect
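Agonist mode: compounds and dopamine controls were applied to plated cells for 90 min at 37 degrees C after an overnight attachment at 1500 cells/well. Luminescent read-out followed 30 - 60 minutes at room temperature with DiscoveRx detection reagent.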
D1 antag: human D1 dopamine receptor antagonism; P21728; activity change, negative = inhibition, % at 10 µM; actives 3.2% (n = 360,000); AID 504652; HEK293 TREx D1 cells, calcium flux, dopamine EC80; hits give low values; in the data active = activity change below about -30%; also: % is scaled to controls: 0 for no effect and ±100 for the full control effect
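Compound effects on dopamine-evoked calcium signalling were measured in tetracycline-induced HEK293 Trex D1 cells. Dopamine at EC80 followed a 180 s compound pre-read, and fluorescence was tracked kinetically for 180 s more.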
D3 antag: D3 dopamine receptor (human) antagonism. P35462. actives 2.5% (n = 360,000). max response, negative = inhibition, %. D3R cells, DiscoveRx beta-arrestin luminescence, antagonist mode; hits give low values; in the data active = max response below about -50%; inconclusive = no clear call, values can overlap the other calls; also: % is scaled to controls: 0 for no effect and ±100 for the full control effect
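Cells plated overnight at 1500 cells/well, then exposed to library compounds with dopamine controls for 90 minutes at 37 degrees C. DiscoveRx reagent added for 30–60 minutes at room temperature; luminescence read, quantitative HTS format.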
D1 PAM: human D1 dopamine receptor positive modulation; potentiation, % at 10 µM; HEK293 TREx D1 cells, calcium flux, dopamine EC20 potentiation; P21728; actives 0.036% (n = 360,000); AID 504651; in the data active = potentiation above about 30%; also: 0% is about no effect
Active calls of the source: *; ? = inconclusive; . = no result given. This is a sample that favours compounds with a hit; in the whole collection about 6% have one here.

SMILES	D1 ag	DRD3 agonist	D1 antag	D3 antag	D1 PAM
Cc1cccc(Cn2c(CNS(=O)(=O)c3ccc4c(c3)CCCC4)nc3cccnc32)c1	4	13	19	.	0
CCCCn1c(CN(C)Cc2ccccc2)nc2c1c(=O)n(C)c(=O)n2C	4	10	1	67	3
CCCCc1nn2c(=O)cc(COC(=O)c3ccc(NC(=O)C(CC)CC)cc3)nc2s1	-1	-7	1	.	2
C=CCSC1=N/C(=C\c2cccnc2)C(=O)N1c1ccc(OC)cc1	4	1	-54*	-3	-11
COc1ccc(C(=O)Nc2cccc(OCc3cc(=O)n4c5c(sc4n3)CCCC5)c2)cc1	0	1	-30*	.	0
COc1ccc(CN2CCC(C(=O)Nc3ccc(Oc4cccnc4)cc3)CC2)cc1	23	-8	-10	-26	-5
COc1ccc(S(=O)(=O)NCc2cccnc2)cc1	2	-7	11	-21	-3
CCc1nc2c(OCCOc3ccc(F)cc3)cccn2c1N(C)C(=O)C(C)C	.	-4	.	3	.
CCOC(=O)CNS(=O)(=O)c1cc(-c2nn(C)c(=O)c3ccccc23)ccc1C	.	4	.	2	.
O=C(O)CC/C(=C\c1ccc(N2CCOCC2)c([N+](=O)[O-])c1)c1nc2ccccc2s1	0	-2	-77*	-5	-14
CCN(CC)CCNC(=O)c1ccc2c(c1)NC(=O)c1ccccc1S2	1	-8	-30*	-18	-4
CCOC(=O)C1CCCN(C(=O)COc2ccccc2F)C1 (stereo not given)	2	4	-64*	18	-5
C[C@H]1CN([C@@H](C)CO)C(=O)CCCn2cc(nn2)CO[C@@H]1CN(C)C(=O)Nc1ccc(N2CCCCC2)cc1	.	4	.	-1	.
O=C(C(=O)c1ccc(O)cc1)c1ccccc1	1	0	6	12	0
CC(C)OCCCNC(=O)C(=O)Nc1ccc2nc3n(c(=O)c2c1)CCCCC3	-1	8	-2	.	-1
COc1ccc(C(C)(C)C)cc1S(=O)(=O)N1CCC(C(N)=O)CC1	1	-8	-13	-52*	0
COc1cccc(CNC(=O)Cn2nc(C)n3c(cc4cc(C)ccc43)c2=O)c1OC	4	3	11	.	-7
CC1CN(CCCCOc2cccc(Oc3ccccc3)c2)CC(C)O1 (stereo not given)	1	-13	6	?	10
CCN(Cc1ccccc1)C(=O)Cn1cc(S(=O)(=O)NC)c(S(=O)(=O)NC)c1	3	0	-3	-52*	1
COCCn1c(SCC(=O)Nc2cccc(OC)c2)nnc1-c1ccc(Cl)cc1	3	6	16	16	2
C=C[C@@H]1c2ccccc2N(S(=O)(=O)c2ccc(C)cc2)[C@H](c2ccc(OC(C)=O)cc2)C1(C#N)C#N	4	5	-8	?	-2
Cc1cc(Br)ccc1NC(=O)CNC(=O)CN1C(=O)NC2(CCCCCC2)C1=O	0	-8	-4	-22	-8
COc1ccc(C(C)NC(=O)C2CCCC2)cc1OC (stereo not given)	8	-6	-48*	2	5
Cc1ccc(S(=O)(=O)N2CCCCC2)cc1NC(=O)C1CCC1	7	-4	-34*	15	.
Cc1oc(-c2cccc(Br)c2)nc1Cn1c(=O)cc(-c2ccccc2)c2c(C)nn(C)c21	1	4	12	.	-2
SMILES	D1 ag	DRD3 agonist	D1 antag	D3 antag	D1 PAM
Cc1nn(C)c(Cl)c1CN1CCCC(CO)(Cc2cccc(Cl)c2)C1 (stereo not given)	11	4	-33*	11	-4
CCCc1ccccc1OCCNS(=O)(=O)c1cc2c(cc1C)OCC(=O)N2	3	42*	-5	4	-9
CCOC(=O)c1oc2ccc(CNC(C)(C)C)c(Cl)c2c1C	1	-26	-52*	?	-14
CC(Oc1ccc(C#N)cc1)C(=O)c1ccc(F)c(F)c1 (stereo not given)	12	16	-35*	2	-5
Cc1cc(C)n(-c2nc3ccccc3nc2Nc2cccc(C(=O)NCCc3ccccc3)c2)n1	1	-6	-3	.	1
COc1ccc(-c2cc(C)no2)cc1S(=O)(=O)NCCc1ccco1	4	-2	-6	-12	-1
Cc1ccc(-c2cnc(C(O)c3ccc(Cl)cc3C)[nH]2)cc1 (stereo not given)	.	-11	.	-8	.
O=C(OCC(=O)N1CCCC1)c1ccc(S(=O)(=O)N2CCOCC2)cc1	4	-1	10	-10	0
O=S(=O)(NCCCN1CCN(c2ccccc2F)CC1)c1cccc2cccnc12	3	5	-73*	-96*	-10
Cc1cccc(N(CC(=O)NCCSCc2ccccc2)S(C)(=O)=O)c1C	0	2	8	13	-4
O=C(NC1CC2CCC(C1)N2Cc1ccccc1)c1ccccc1Cl (stereo not given)	4	-18	-28	-89*	-8
CCOC(=O)CC(=O)CSc1nc(-c2cccnc2)ccc1C#N	34*	-2	2	-16	-3
CC(=O)N/N=C/c1cc(C(C)(C)C)cc(/C=N/NC(C)=O)c1O	36*	-2	-9	?	8
CCc1ccc(OC2(C)CCN(Cc3ccc(SC)cc3)C2)cc1 (stereo not given)	.	-24	.	-60*	.
O=C(N/C(=C\c1ccccc1)C(=O)N1CCOCC1)c1cccc(Br)c1	2	-26	11	-14	-2
COc1ccc(N(C)C(=O)c2cc3c(s2)-c2ccccc2OC3)c(OC)c1	2	3	-40*	3	-9
COc1ccc(NC(=O)CN2CCN(c3ccccc3Cl)CC2)cc1	1	-12	2	-61*	-3
O=C(c1ccccc1)N1CCN(CC#Cc2ccccc2)CC1	-1	26	0	-6	-3
COc1ccc(-c2nnn(CC(=O)N(CCCN3CCOCC3)C(C(=O)NC3CCCC3)c3ccc(C)o3)n2)cc1 (stereo not given)	10	-18	2	-3	10
CCOc1ccccc1Nc1nnc(-c2cc3cc(OC)ccc3oc2=O)s1	56*	20	-15	.	-3
N#C/C(=C\Nc1ccccc1O)c1nc2ccccc2o1	21	0	-36*	-5	-7
COc1ccc(C(C)=O)cc1CSC(=N)N	10	-5	-6	-54*	2
Nn1cnc2c([nH]c3ccccc32)c1=O	2	2	-32*	2	0
COc1ccccc1NS(=O)(=O)c1ccc(NN=C2CCCCC2)c([N+](=O)[O-])c1	-1	-7	2	-61*	-4
Cc1cccn2c(=O)nc(SCC(=O)N3CCC(Cc4ccccc4)CC3)nc12	0	-35	3	-59*	-1
CCOc1ccccc1NC(=S)N1CCN(c2ccc(O)cc2)CC1	10	2	-5	7	0
CCc1cccc(C)c1Nc1c(-c2cccs2)nc2ncccn12	12	1	-7	.	14
C/C=C\C=C/C(=O)Nc1cccc(C2=NOC3(C2)C[C@H](C(N)=O)N(C(=O)c2ccc(OC)cc2)C3)c1 (stereo not given in full)	5	8	-9	?	-2
C[C@H](CO)N1C[C@H](C)[C@@H](CN(C)Cc2ccccn2)Oc2ncc(-c3ccccc3)cc2C1=O	.	-9	.	0	.
